Assay [1] can be described thus: qHTS assay to identify small molecule antagonists of the estrogen receptor alpha (ER-alpha) signaling pathway using the BG1 cell line in the presence of 0.1 nM 17-beta-estradiol - cell viability counter screen (AID 1259241). Note: nearly all actives have a fitted effect of over 40% in size. The essentials:
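The cell line endogenously expresses full-length ER-alpha and carries four EREs driving luciferase. Cells are cultured 5 days hormone-free, treated 22 hr with compounds and 0.1 nM estradiol, then viability is read by fluorescence.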
For orientation: qHTS replaces the single test concentration by a dilution series.

A short description of assay [2]: qHTS assay to identify small molecule antagonists of the androgen receptor (AR) signaling pathway using the MDA cell line in the presence of 0.5 nM R1881 - cell viability counter screen (AID 1259242). Note: nearly all actives have a fitted effect of over 45% in size. The essentials:
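Cells seeded at 3,000/well and allowed 5 hr at 37C, 0% CO2 before compound transfer and R1881 (0.5 nM final) addition; 16 hr later, live-cell protease fluorescence indicated cytotoxicity.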

The target in assay [3] is Estrogen receptor (Homo sapiens) (UniProt P03372). Put plainly: qHTS assay to identify small molecule antagonists of the estrogen receptor alpha (ER-alpha) signaling pathway using the BG1 cell line in the presence of 0.1 nM 17-beta-estradiol (AID 1259244). Note: nearly all actives have a fitted effect of over 50% in size. The essentials:
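Luciferase signal from VM7Luc4E2 ERE-reporter cells, co-dosed with test compound and 0.1 nM final 17beta-estradiol for 22 h, read with ONE-Glo.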

Assay [4] can be described thus: qHTS assay to identify small molecule HDAC inhibitors (AID 1259364). For activity change, negative = inhibition: top concentration of the series differs between compounds. Note: potency is the fitted concentration of half-maximal effect.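 Note: wild-type HCT-116 cells with endogenous class I/II HDAC activity; nearly all actives have a fitted effect of over 45% in size.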 The essentials: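 HCT-116 wt cells, 1,500/well, overnight attach. Compounds (DMSO) 2 h, 37 °C. HDAC-Glo I/II, 30 min RT. Luminescence.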
Assay [5] in a line: qHTS assay to identify small molecule HDAC inhibitors - cell viability counter screen (AID 1259365). For activity change, negative = cytotoxicity: series mostly up to about 92 µM. Note: nearly all actives have a fitted effect of over 50% in size. Note: potency is the fitted concentration of half-maximal effect. The essentials:
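Viability readout: CellTiter-Glo luminescence. Wild-type HCT-116 cells, 2hr compound treatment following overnight attachment at 37 C.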

Assay [6] can be described thus: qHTS assay to identify small molecule antagonists of the sonic hedgehog signaling (Shh) pathway - cell viability counter screen (AID 1259367). Note: nearly all actives have a fitted effect of over 55% in size. An outline of the steps: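 Fluorescence read-out (CellTiter-Fluor, 1 hr at 37C) taken after 23 hr compound treatment of 3T3 Gli1-Luc cells stimulated with conditioned medium. Cells were seeded at 2,000 per well and pre-incubated 4 hr.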

Assay [7] in a line: qHTS assay to identify small molecule agonists of the sonic hedgehog signaling (Shh) pathway (AID 1259368; calls by dose curve;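 note: NIH/3T3-derived 3T3Gli1-Luc cells carrying a stable Gli1-driven firefly luciferase reporter; series mostly up to about 92 µM; nearly all actives have a fitted effect of over 15% in size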). The essentials:
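Following a 24 hr incubation with DMSO-dissolved compounds at 37 C, 5% CO2, Gli1-Luc NIH/3T3-derived cells received luciferase reagent for 30 min at room temperature prior to luminescence measurement.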

The nature of assay [8]: qHTS assay to identify small molecule antagonists of the sonic hedgehog signaling (Shh) pathway (AID 1259369; calls by dose curve; note: nearly all actives have a fitted effect of over 45% in size; note: potency is the fitted concentration of half-maximal effect). An outline of the steps:
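Read-out is luminescence from a firefly luciferase gene controlled by the Gli1 response element, in 3T3Gli1-Luc cells pre-incubated 4hr then exposed to compounds and conditioned medium for 24hr.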

Assay [9] has as its target Estrogen receptor beta (Homo sapiens) (UniProt Q92731). Put plainly: qHTS assay to identify small molecule antagonists of the estrogen receptor beta (ER-beta) signaling pathway (AID 1259378; active = well fitted inhibition curve with a large enough effect in the signal ratio in the repeat runs, not every such curve was filed as active; the % refers to the signal ratio). The essentials: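 ER-beta-UAS-bla HEK293T cells in 2% charcoal-stripped FBS medium treated with compound plus 1nM final 17-beta-estradiol for 16 hr at 37C. Beta-lactamase reporter read by FRET substrate fluorescence after 2 hours at room temperature.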

Assay [10] in a line: qHTS assay to identify small molecule agonists of the androgen receptor (AR) signaling pathway in the presence of an antagonist - cell viability counter screen (AID 1259379).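 For activity change, negative = cytotoxicity: MDA-kb2 human breast cancer cells carrying an MMTV luciferase reporter; series mostly up to about 92 µM.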 Note: nearly all actives have a fitted effect of over 25% in size. Note: potency is the fitted concentration of half-maximal effect. The essentials: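 Each compound was tested at 15 concentrations on MDA-kb2 cells in the presence of 3.0uM nilutamide. Viability was measured by CellTiter-Fluor fluorescence after a 16 hr incubation at 37C in a CO2-free atmosphere.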

Assay [11] can be described thus: qHTS assay to identify small molecule agonists of the estrogen receptor beta (ER-beta) signaling pathway - cell viability counter screen (AID 1259380). Note: nearly all actives have a fitted effect of over 30% in size. The essentials: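 Compounds dissolved in DMSO were pin-transferred onto ER-beta-UAS-bla HEK293T cells that had settled 6 hr, and exposure ran 16 hr at 37C. Following the reporter read, CellTiter-Glo luminescence after 30 min at room temperature indicated cytotoxicity.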

Assay [12] in a line: qHTS assay to identify small molecule antagonists of the estrogen receptor beta (ER-beta) signaling pathway - cell viability counter screen (AID 1259382). Note: series mostly up to about 92 µM; nearly all actives have a fitted effect of over 55% in size. The essentials: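 CellTiter-Glo ATP luminescence measured after the LiveBLAzer read in the same wells; ER-beta-UAS-bla HEK293T cells, 16 hr compound treatment with 1nM 17-beta-estradiol agonist at 37C, 5% CO2.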
For assay [13], the target named is Estrogen receptor (Homo sapiens) (UniProt P03372). The experiment in a line: qHTS assay to identify small molecule agonists of the estrogen receptor alpha (ER-alpha) signaling pathway in the presence of an antagonist (AID 1259383; calls by dose curve; note: top concentration of the series differs between compounds; nearly all actives have a fitted effect of over 15% in size). An outline of the steps:
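Luminescent ERE-luciferase reporter, VM7Luc4E2 cells (endogenous ER-alpha); 10.0nM ICI-182,780 final; 15-point compound titration; 22hr at 37C; ONE-Glo, 30min RT.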

Assay [14] in a line: qHTS assay to identify small molecule agonists or antagonists of the thyroid stimulating hormone receptor (TSHR) signaling pathway - wild type cell line counter screen (AID 1259384; calls by dose curve). An outline of the steps:
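Wild-type Hek293 cells, 800/well, 18 h at 37C, then compound with Ro20-1724 for 30 min RT. cAMP by HTRF (cAMP-d2/anti-cAMP cryptate), 1 h RT, fluorescence read. 15 concentrations, triplicates.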

The target in assay [15] is Thyrotropin receptor (Homo sapiens) (UniProt P16473). The experiment in a line: qHTS assay to identify small molecule antagonists of the thyroid stimulating hormone receptor (TSHR) signaling pathway (AID 1259385; calls by dose curve; note: nearly all actives have a fitted effect of over 20% in size). An outline of the steps: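 TSHR-HEK293 cells (800/well) plated 18 h, then compounds with Ro20-1724 and TSH at 1.5 ng/mL final, 30 min at room temperature. cAMP quantified by HTRF (cAMP-d2/anti-cAMP-cryptate, 1 h); 15 concentrations in triplicate.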
Sequence of Thyrotropin receptor (Homo sapiens) (P16473 whole entry, looked up): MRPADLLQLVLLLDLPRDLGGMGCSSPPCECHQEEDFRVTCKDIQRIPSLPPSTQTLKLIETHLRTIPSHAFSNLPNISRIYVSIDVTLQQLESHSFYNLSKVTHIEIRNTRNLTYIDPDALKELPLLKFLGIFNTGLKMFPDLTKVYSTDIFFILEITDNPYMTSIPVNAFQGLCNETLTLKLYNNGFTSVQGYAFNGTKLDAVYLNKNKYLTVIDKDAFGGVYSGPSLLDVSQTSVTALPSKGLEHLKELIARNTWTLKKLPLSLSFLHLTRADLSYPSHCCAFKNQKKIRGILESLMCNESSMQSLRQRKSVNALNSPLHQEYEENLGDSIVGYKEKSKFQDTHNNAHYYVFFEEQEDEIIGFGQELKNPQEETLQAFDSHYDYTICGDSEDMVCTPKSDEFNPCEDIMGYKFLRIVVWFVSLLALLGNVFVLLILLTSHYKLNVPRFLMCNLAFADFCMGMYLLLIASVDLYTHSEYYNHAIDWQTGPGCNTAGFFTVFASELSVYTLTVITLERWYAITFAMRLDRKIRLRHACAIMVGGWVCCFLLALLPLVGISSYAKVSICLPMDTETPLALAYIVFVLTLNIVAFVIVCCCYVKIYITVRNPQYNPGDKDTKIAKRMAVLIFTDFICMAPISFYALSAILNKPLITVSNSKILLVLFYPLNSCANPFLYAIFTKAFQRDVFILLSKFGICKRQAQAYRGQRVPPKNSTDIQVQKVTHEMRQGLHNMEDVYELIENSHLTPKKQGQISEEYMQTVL

A short description of assay [16]: qHTS assay to identify small molecule phospholipidosis (PLD) inducers (AID 1259344; active = well fitted curve in the direction sought with a large enough effect; an effect the other way counts as inactive or inconclusive). An outline of the steps: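 Read-out is LipidTOX Red fluorescence (ex 595/em 615) imaged in HepG2 cells after 24 h compound exposure at 37 C, with Hoechst nuclear counterstain (ex 352/em 461) allowing per-cell normalisation.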
The nature of assay [17]: qHTS assay to identify small molecule agonists of the sonic hedgehog signaling (Shh) pathway - cell viability counter screen (AID 1259366). Note: nearly all actives have a fitted effect of over 50% in size. Note: potency is the fitted concentration of half-maximal effect. The essentials: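 Viability measured fluorometrically (CellTiter-Fluor, 1hr, 37C) in 3T3 Gli1-Luc reporter cells after 23hr compound exposure within a 24hr incubation at 37C/5% CO2.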
Assay [18] concerns the target Estrogen receptor beta (Homo sapiens) (UniProt Q92731). The experiment in a line: qHTS assay to identify small molecule agonists of the estrogen receptor beta (ER-beta) signaling pathway (AID 1259377; active = well fitted activation curve with a large enough effect in the signal ratio in the repeat runs, not every such curve was filed as active; the % refers to the signal ratio). The essentials: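 A UAS-controlled beta-lactamase reporter in ER-beta-UAS-bla HEK293T cells reports receptor activation. Compounds act for 16 hr at 37C in 2% charcoal-stripped serum, and a FRET substrate is read by fluorescence after 2 hours.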

A number with no mark means an inactive call. Results filed as inconclusive are left out. The source made the active and inactive calls. Unless noted, calls come from the whole dose curve; as a rule, active = well fitted curve in the direction sought with a large enough effect in the repeat runs; inconclusive = weak or mixed curves; inactive = no such curve, though single readings can be large; an effect the other way counts as inactive or inconclusive.
% is set by controls: 0 for no effect and ±100 for the full control effect.

Sequence of Estrogen receptor (Homo sapiens) (P03372 whole entry, looked up): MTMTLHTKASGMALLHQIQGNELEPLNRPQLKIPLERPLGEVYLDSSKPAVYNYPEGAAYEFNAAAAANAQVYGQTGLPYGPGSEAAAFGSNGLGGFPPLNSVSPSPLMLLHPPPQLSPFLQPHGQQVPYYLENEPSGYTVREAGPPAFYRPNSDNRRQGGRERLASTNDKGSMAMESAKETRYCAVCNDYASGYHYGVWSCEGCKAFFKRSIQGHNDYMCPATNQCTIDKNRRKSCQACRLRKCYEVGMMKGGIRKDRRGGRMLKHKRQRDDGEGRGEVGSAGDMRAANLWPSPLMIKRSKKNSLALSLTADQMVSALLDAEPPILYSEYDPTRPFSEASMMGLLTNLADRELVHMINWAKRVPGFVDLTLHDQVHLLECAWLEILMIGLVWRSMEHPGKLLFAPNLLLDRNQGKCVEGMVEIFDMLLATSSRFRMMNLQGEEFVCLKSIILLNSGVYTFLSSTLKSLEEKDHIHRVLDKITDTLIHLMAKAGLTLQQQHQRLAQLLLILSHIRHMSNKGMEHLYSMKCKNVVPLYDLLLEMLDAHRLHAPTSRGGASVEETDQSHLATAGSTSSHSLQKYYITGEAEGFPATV
Sequence of Estrogen receptor beta (Homo sapiens) (Q92731 whole entry, looked up): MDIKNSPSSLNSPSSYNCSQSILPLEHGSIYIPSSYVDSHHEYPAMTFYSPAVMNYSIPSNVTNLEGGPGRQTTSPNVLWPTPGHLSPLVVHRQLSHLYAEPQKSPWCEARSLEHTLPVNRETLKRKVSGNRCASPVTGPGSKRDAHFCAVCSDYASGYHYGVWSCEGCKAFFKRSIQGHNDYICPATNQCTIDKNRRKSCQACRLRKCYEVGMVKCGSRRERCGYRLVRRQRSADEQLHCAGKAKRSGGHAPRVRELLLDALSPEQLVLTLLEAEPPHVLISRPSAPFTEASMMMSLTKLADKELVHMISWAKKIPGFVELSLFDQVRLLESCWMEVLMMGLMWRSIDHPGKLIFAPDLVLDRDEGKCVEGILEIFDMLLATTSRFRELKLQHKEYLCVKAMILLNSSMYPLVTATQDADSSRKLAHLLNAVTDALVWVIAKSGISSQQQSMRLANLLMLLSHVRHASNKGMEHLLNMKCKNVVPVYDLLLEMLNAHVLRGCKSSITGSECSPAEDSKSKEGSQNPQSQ

On to `Brc1c2ccccc2c(Br)c2ccccc12`, for which the activity change, negative = cytotoxicity in assay [1] was 3.89% [at 8.39 µM]; in assay [5], 1.69% [at 8.39 µM]; in assay [10], 0.897% [at 8.39 µM]; in assay [11], 1.65% [at 8.39 µM]; in assay [12], 7.62% [at 8.39 µM]. Also, the viability change, negative = cytotoxic in assay [2] was 2.88% [at 8.39 µM]; in assay [6], -7.11% [at 8.39 µM]. Further, the activity change, negative = inhibition in assay [3] was 0.899% [at 8.39 µM]; in assay [4] it was 3.07% [at 8.39 µM]; in assay [8], 2.55% [at 8.39 µM]; in assay [15] it was -6.18% [at 8.39 µM]. The activity change in assay [7] was -0.511% [at 8.39 µM]. Also, the activity, negative = inhibition in assay [9] was 14.5% [at 8.39 µM]. For the same compound, in assay [13], the activation was -0.192% [at 8.39 µM]. Also, in [14], the cAMP activity change was 1.89% [at 8.39 µM, active compounds read high].
`Cc1cccc(C)c1NC(=O)CN(CC(=O)O)CC(=O)O`: the Potency entry in assay [1], in [2], in assay [16], in assay [4], in assay [5] and in assay [17] was “inactive” in each case. Besides, the Potency result in [6], in [8], in [18], in [9], in assay [10] and in [11] was “inactive” each time. Besides, the Potency entry in assay [12], in assay [14] and in [15] was “inactive” in each case. In assay [7], the compound was classed as inactive.
As to `CCCCC/C=C\C/C=C\CCCCCCCC(=O)NC(C)c1ccccc1` (stereo not given), the Potency result in assay [1], in assay [2], in assay [4], in [5], in assay [12] and in [13] was “inactive” in each case. Besides, the Potency result in [14] was “inactive”. In [16], the PLD induction was -2.94% [at 7.66 µM]. In addition, the result in assay [7] was inactive. Moreover, the Potency in [8] was 13.3 µM (active).
Turning to `CCCCOC(=O)CCCCCCCC(=O)OCCCC`, the Potency result in [1], in assay [2], in assay [4], in assay [5], in assay [17] and in assay [6] was “inactive” each time. The Potency entry in assay [8], in assay [18], in assay [9], in [11] and in assay [12] was “inactive” in each case. For the same compound, the compound was called inactive in [7].
In the case of `C=CC(=O)OCCOc1ccccc1`, the Potency entry in assay [1], in assay [2], in [4], in [5], in assay [6] and in [18] was “inactive” in each case. Also, the Potency entry in [9], in assay [10] and in [15] was “inactive” throughout. For the same compound, the figures for the Potency in assay [17] and in assay [8] were 68.5 µM (active) and 61.1 µM (active), respectively. For the same compound, the call in assay [7] was inactive.
Take `CN1CCC(N(Cc2cccs2)c2ccccc2)CC1`: the Potency entry in assay [1], in assay [2], in assay [17], in [18], in assay [9] and in [12] was “inactive” throughout. Further, the Potency result in assay [13], in assay [14] and in [15] was “inactive” throughout. In assay [16], the PLD induction was -4.03% [at 7.66 µM]. Further, the compound was called inactive in [7].
As to `CC(C)Nc1ccc(NC(C)C)c2c1C(=O)c1ccccc1C2=O`, the Potency result in [1], in assay [2], in assay [17], in [6], in assay [8] and in assay [18] was “inactive” in each case. The Potency result in assay [9], in [12], in [13] and in [14] was “inactive” in each case. Further, the results for the Potency in assay [4], in [5] and in assay [10] were 12.7 µM (active), 12.7 µM (active) and 11.3 µM (active), respectively. The compound was classed as inactive in assay [7].

The values are drawn from PubChem BioAssay (Tox21).
